In PubChem BioAssay (Tox21):
Records with an inconclusive call do not appear. Unmarked numbers belong to inactive results. The source made the active and inactive calls. The call rests on the fitted dose curve; in most records, active means well fitted activation curve with a large enough effect in the repeat runs; inconclusive means weak or mixed curves; inactive means no such curve, though single readings can be large or run the other way.
On the % scale 0 is the no-effect control and ±100 the full control effect; potency means the concentration at half of the fitted maximal effect.

Experiment: qHTS assay for small molecules that induce genotoxicity in human embryonic kidney cells expressing luciferase-tagged ATAD5 (AID 651632); further: nearly all actives have a fitted effect of over 15% in size
Conditions: HEK293T ATAD5-luciferase induction, 16 h; series mostly up to 83.3 µM; activation: at the top concentration
Excerpt: U.S. Tox21 Program National Center for Advancing Translational Sciences [NCATS] NIH Chemical Genomics Center [NCGC] U.S. Environmental Protection Agency [EPA] National Institutes of Environmental Health Sciences [NIEHS] National Toxicology Program [NTP] U.S. Food and Drug Administration [FDA] Tox21 Assay Overview: As cancer cells divide rapidly and during every cell division they need to duplicate their genome by DNA replication. The failure to do so results in the cancer cell death. Based on this concept, many chemotherapeutic agents were developed but have limitations such as low efficacy and severe side effects etc. A new cell based assay was developed to find the compounds that effectively block DNA replication either by directly damaging DNA or by inhibiting other cellular mechanisms. Enhanced Level of Genome Instability Gene 1 (ELG1; human ATAD5) protein levels increase in response to various types of DNA damage. Using a luciferase reporter-gene tagged with ATAD5, a cell-based assay [developed by Kyungjae Myung, NHGRI, NIH] was used to measure the induction of ATAD5 in human embryonic kidney cells (HEK293T). So, increase in luciferase activity can be used to identify the compounds that cause genetic stress.
Tox21 Assay Protocol Summary: For genotoxicity screening, 2,000 cells in 5 uL/well were dispensed into white, solid-bottom 1536-well plates using a Multidrop Combi (Thermo Scientific) dispenser. Following transfer of 23 nL compound or DMSO vehicle by a pin tool, the plates were incubated 16 hr at 37C and 5% CO2. 5 ul Amplite (AAT Bioquest, Inc.) was then added to each plate and following 30 min incubation at room temperature, luciferase activity was quantified on a ViewLux CCD-based plate reader.
In the case of `O=C1CSC2(CCN(CCCN3c4ccccc4Sc4ccc(Cl)cc43)CC2)N1`, the “activation” value is reported as -12.5%.
In the case of `CCN(CC)CCOCCOC(=O)C(CC)(CC)c1ccccc1`, the “activation” value is reported as -7.5%.
In the case of `C=C1C(=C/C=C2\CCC[C@]3(C)[C@@H]([C@H](C)CCCC(C)(C)O)CC[C@@H]23)C[C@@H](O)C[C@@H]1O`, the “activation” value is reported as -11.3%.
For `CC1(C)C(\C=C/C=C\C=C/C=C2/N(CCCCS(=O)(=O)O)c3ccc4ccccc4c3C2(C)C)=[N+](CCCCS(=O)(=O)[O-])c2ccc3ccccc3c21`, the “activation” value was -7.67%.
In the case of `CCCCCCCCCCCCCCCCCC(=O)OCCO`, the “activation” value is reported as 4.52%.
In the case of `CC(C)(C)CC(=O)OCC(=O)[C@@]12OC(C)(C)O[C@@H]1C[C@H]1[C@@H]3CCC4=CC(=O)C=C[C@]4(C)[C@@]3(F)[C@@H](O)C[C@@]12C`, the “activation” value is reported as 8.66%.
In the case of `CCC(=O)OCC(=O)[C@@]1(OC(=O)CC)[C@@H](C)C[C@H]2[C@@H]3CCC4=CC(=O)C=C[C@]4(C)[C@@]3(F)[C@@H](O)C[C@@]21C`, the “activation” value is reported as -10.2%.
For `NC(=S)N=Nc1ccc(NN=C(N)N)cc1`, the “activation” value was -8.46%.
With `COC(=O)C1=C(C)NC(C)=C(C(=O)O[C@H]2CCN(Cc3ccccc3)C2)[C@H]1c1cccc([N+](=O)[O-])c1` the “activation” value was -6.18%.
With `CC(C)CN(C[C@@H](O)[C@H](Cc1ccccc1)NC(=O)O[C@@H]1CCOC1)S(=O)(=O)c1ccc(N)cc1` the “activation” value was -3.36%.
For `O.O=C([O-])CC([S-])C(=O)[O-].[Au+].[Na+].[Na+]` (stereo not given), the “activation” value was 1.76%.
With `CC[N+](C)(C)Cc1ccccc1Br` the “activation” value was 1.01% [at 39.1 µM].
In the case of `CN1CCN2c3ncccc3Cc3ccccc3C2C1` (stereo not given), the “activation” value is reported as -1.51%.
In the case of `COc1cc2c(cc1OC)[C@@H](c1ccccc1)CN(C)CC2`, the “activation” value is reported as 3.07%.
In the case of `CC[C@]1(O)CC2CN(CCc3c([nH]c4ccccc34)[C@@](C(=O)OC)(c3cc4c(cc3OC)N(C)[C@H]3[C@@](O)(C(N)=O)[C@H](O)[C@]5(CC)C=CCN6CC[C@]43[C@@H]65)C2)C1` (stereo not given in full), the Potency is reported as 3.35 µM (active).
With `O=c1oc2cc(O)ccc2s1` the “activation” value was -2.39%.
In the case of `CCCCCCCCCCCCCCCCCC(=O)OC[C@@H](O)[C@H]1OC[C@H](O)[C@H]1O`, the “activation” value is reported as -1.67%.
With `CCCCC(O)c1ccccc1` (stereo not given) the “activation” value was -0.593%.
For `CCCCC(=O)O[C@H]1CC[C@H]2[C@@H]3CCc4cc(O)ccc4[C@H]3CC[C@]12C`, the “activation” value was -0.723%.
In the case of `C[C@@H]1C[C@H]2C3C[C@H](F)C4=CC(=O)C=CC4(C)[C@@]3(F)[C@@H](O)CC2(C)[C@@]1(O)C(=O)COC(=O)C(C)(C)C` (stereo not given in full), the “activation” value is reported as 7.51%.
In the case of `Nc1nc2[nH]cc(CCc3ccc(C(=O)N[C@@H](CCC(=O)O)C(=O)O)cc3)c2c(=O)[nH]1`, the “activation” value is reported as 4.63%.
In the case of `CCCCCCCCCCCCCCCCCC(=O)OCC(C)O` (stereo not given), the “activation” value is reported as 0.379%.
For `C=Cc1c(C)c2cc3nc(cc4[nH]c(cc5nc(cc1[nH]2)C(C)=C5CCC(=O)OC)c(CCC(=O)O)c4C)[C@@]1(C)C3=CC=C(C(=O)OC)[C@H]1C(=O)OC`, the “activation” value was -3.22%.
In the case of `CCCCOC(=O)C(=O)Nc1cccc(-c2nn[nH]n2)c1`, the “activation” value is reported as 2.87%.
With `C=CCN1CCCC1CNC(=O)c1cc(S(N)(=O)=O)cc(OC)c1OC` (stereo not given) the “activation” value was 5.73%.
With `C[C@H]1[C@@H](OC(=O)CCC(=O)O)O[C@@H]2OC3(C)CC[C@H]4[C@H](C)CC[C@@H]1[C@@]24OO3` the “activation” value was -10%.
In the case of `CN[C@@H]1[C@H](O[C@H]2[C@H](O[C@H]3[C@H](O)[C@@H](O)[C@H](N=C(N)N)[C@@H](O)[C@@H]3N=C(N)N)O[C@@H](C)[C@]2(O)C=O)O[C@@H](CO)[C@H](O)[C@H]1O`, the “activation” value is reported as -2.6%.
With `O=C(Nc1ccc(/C=C/c2ccc(NC(=O)c3cc(S(=O)(=O)O)c4cccnc4c3O)cc2S(=O)(=O)O)c(S(=O)(=O)O)c1)c1cc(S(=O)(=O)O)c2cccnc2c1O` the “activation” value was 3.82%.
With `COCC1=C(C(=O)OC(C)OC(=O)OC(C)C)N2C(=O)[C@@H](NC(=O)/C(=N\OC)c3csc(N)n3)[C@H]2SC1` (stereo not given in full) the “activation” value was 3.49%.
For `OCCN1CCN(CC/C=C2/c3ccccc3Sc3ccc(Cl)cc32)CC1`, the “activation” value was -1.85% [at 39.1 µM].
With `CCCCC(=O)N(Cc1ccc(-c2ccccc2-c2nn[nH]n2)cc1)[C@@H](C(=O)O)C(C)C` the “activation” value was -3.85%.
In the case of `CC(=O)Nc1ccc(OC(=O)c2ccccc2O)cc1`, the “activation” value is reported as 8.08%.
For `Nc1c(Br)cc(Br)cc1CNC1CCC(O)CC1` (stereo not given), the “activation” value was 1.22%.
With `c1ccc2c(c1)Sc1ccccc1N2CCN1CCCC1` the “activation” value was -5.85%.
For `COc1cc(S(C)=O)ccc1-c1nc2ncccc2[nH]1` (stereo not given), the “activation” value was 6.24%.
With `CCCCc1cc2c(=O)c(C(=O)OC)c[nH]c2cc1OCc1ccccc1` the “activation” value was 3.73%.
With `N#CC(c1ccc(Cl)cc1)c1c(Cl)cc(-n2ncc(=O)[nH]c2=O)cc1Cl` (stereo not given) the “activation” value was -11.7%.
With `O=C(O)CN(CC(=O)O)CC1=CC2C(=CC1=O)Oc1cc(O)c(CN(CC(=O)O)CC(=O)O)cc1C21OC(=O)c2ccccc21` (stereo not given) the “activation” value was 1.53%.
In the case of `CC(C)(S)[C@@H](N)C(=O)O`, the “activation” value is reported as 1.26%.
With `COC(=O)[C@@H](N)CS` the “activation” value was -4.16%.
